Data from PubChem BioAssay (NCATS).
Several values for one entry are separate records, joined by “and”; a condition that tells them apart may be missing. Equal entries are not always repeated. Inconclusive results are not listed. Some structures have more than one record in an assay (separate samples or runs), and their calls can disagree. Activity calls are given as the source filed them. Unless noted, calls follow the shape of the dose curve; as a rule, active = well fitted curve in the direction sought with a large enough effect; inconclusive = small, poorly fitted or top-dose-only effect, or another doubt; inactive = no such curve, though single readings can be large; an effect the other way counts as inactive or inconclusive.

Columns and labels:
[1] = qHTS assay for small molecule agonists of the antioxidant response element (ARE) signaling pathway (AID 651741; active = well fitted activation curve with a large enough effect in the signal ratio; the % refers to the signal ratio; also: potency is read from the fitted curve at half-maximal effect; as to activation: % of control where 0% means no effect)
In short: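 Seeding 2,000 ARE-bla HepG2 cells per well preceded a 5 h incubation at 37 C/5% CO2 and a 16 h compound exposure at 37 C. Beta-lactamase reporter activity was then quantified by fluorescence after 2 h with LiveBLAzer B/G FRET substrate.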

[2] = qHTS assay for small molecule activators of the p53 signaling pathway (AID 651743; active = well fitted activation curve with a large enough effect in the signal ratio, not every such curve was filed as active; the % refers to the signal ratio; also: potency is read from the fitted curve at half-maximal effect; as to activation: series mostly up to about 92 µM; % of control where 0% means no effect); settings: HCT-116 p53RE-bla, beta-lactamase FRET ratio, 16 h; activation: stronger effect = higher value
In short: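 Screen for p53 pathway agonists uses stably transfected p53RE-bla HCT-116 cells, 4,000 per well, treated 16 h at 37 C with compounds in DMSO.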

[3] = qHTS assay for environmental chemicals that activate the Aryl hydrocarbon Receptor (AhR) signaling pathway (AID 651777); settings: 1A2-DRE human hepatoma cells, luciferase, 24 h; activation: stronger effect = higher value; also: nearly all actives have a fitted effect of over 15% in size; also: potency is read from the fitted curve at half-maximal effect; as to activation: % of control where 0% means no effect
In short: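 AhR activation is scored as a rise in luciferase from a stable DRE–CYP1A2 promoter construct in human hepatoma cells. Treatment lasts 24 hr at 37 C; detection uses One-Glo after 30 min at room temperature.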

[4] = molecular target: Peroxisome proliferator-activated receptor alpha (Homo sapiens) (UniProt Q07869); test: qHTS assay for small molecule agonists of the peroxisome proliferator-activated receptor alpha (PPARalpha) signaling pathway (AID 651778); settings: PathHunter PPARalpha complementation, chemiluminescence, 6 h; stronger effect = higher value; also: % of control where 0% means no effect
In short: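 Chemiluminescence from complemented enzyme reported PPARalpha activation in cells after 6 hr of compound treatment at 37 C. The detection reagent was incubated for 60 min at room temperature, and compounds were scored as agonists.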

[5] = qHTS assay for small molecule agonists of the antioxidant response element (ARE) signaling pathway measured by Nrf2-dependant transcriptional activity (AID 720636; active = well fitted curve in the direction sought with a large enough effect in the repeat runs; an effect the other way counts as inactive or inconclusive; also: potency is read from the fitted curve at half-maximal effect;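 as to activation: HepG2 cells with an ARE-driven luciferase reporter; % of control where 0% means no effect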)
In short: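 First, ARE-luc HepG2 cells attached for 6 hr at 37 C in 1% dialyzed FBS medium. Next, compound or DMSO was added and incubated 16 hr. Finally, ONE-Glo reagent was added and luminescence measured after 30 min.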

[6] = qHTS assay for small molecule agonists of the antioxidant response element (ARE) signaling pathway measured by Nrf2-dependant transcriptional activity - cell viability counter screen (AID 720653; active = well fitted curve in the direction sought with a large enough effect in the repeat runs; an effect the other way counts as inactive or inconclusive; also: % is scaled to controls: 0 for no effect and ±100 for the full control effect); settings: ARE-bla HepG2 viability, CellTiter-Glo ATP luminescence, 16 h; stronger effect = lower value
In short: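 Cytotoxicity counter screen: intracellular ATP quantified by CellTiter-Glo luminescence in the same ARE-bla HepG2 plates, after 16 h compound exposure and a 2 h beta-lactamase substrate step.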

[7] = qHTS assay for small molecule disruptors of the mitochondrial membrane potential - 1 hr assay (AID 651754; calls by dose curve; also: nearly all actives have a fitted effect of over 35% in size; also: potency is read from the fitted curve at half-maximal effect)
In short: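 HepG2 cells, attached overnight at 37C, were exposed to compound or DMSO vehicle for 1 hr at 37C, 5% CO2, then stained with Mito-MPS dye for 30 min. Red aggregate versus green monomer fluorescence reports membrane potential.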

[8] = qHTS assay for small molecule disruptors of the mitochondrial membrane potential - 5 hr assay (AID 651755; calls by dose curve; also: nearly all actives have a fitted effect of over 40% in size; also: potency is read from the fitted curve at half-maximal effect)
In short: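 HepG2, 2,000 cells/well, overnight attach; cpd or DMSO 5 hr, 37C/5% CO2; Mito-MPS 30 min 37C; fluor 490/535 + 540/590 nm.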

[9] = molecular target: Nuclear receptor ROR-gamma (Homo sapiens) (UniProt P51449); test: qHTS assay for small molecule antagonists of the retinoid-related orphan receptor gamma (ROR-gamma) signaling pathway (AID 651802); also: nearly all actives have a fitted effect of over 60% in size; also: potency is read from the fitted curve at half-maximal effect
In short: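 CHO cells carrying TET-inducible ROR-gamma and an ROR response element–luciferase reporter were exposed to compound, then induced with doxycycline. After 16hr at 37C, luminescence was read; lower signal indicates antagonism.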

[10] = qHTS assay for small molecule antagonists of the retinoid-related orphan receptor gamma (ROR-gamma) signaling pathway - cell viability counter screen (AID 720652; active = well fitted curve in the direction sought with a large enough effect in the repeat runs; an effect the other way counts as inactive or inconclusive;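 also: series mostly up to about 92 µM; compound exposure lasted 16 hr before ATP read; % is scaled to controls: 0 for no effect and ±100 for the full control effect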)
In short: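 Counter screen in CHO cells carrying TET-inducible ROR-gamma and an ROR response element-luciferase reporter; cells plated 5 hr, compound pinned, doxycycline added, then 16 hr at 37 C. Viability read as intracellular ATP by CellTiter-Glo luminescence.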

[11] = molecular target: Tumor necrosis factor (Homo sapiens) (UniProt P01375); test: qHTS assay to identify small molecules that stimulate Tumor Necrosis Factor-alpha (TNF-alpha) secretion (AID 651757; active = well fitted curve in the direction sought with a large enough effect in the signal ratio; the % refers to the signal ratio; also: 0% is about no effect)
In short: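 THP-1 cells were exposed to compounds for 17 hrs at 37 C, after which secreted TNF-alpha was measured by homogeneous HTRF (TR-FRET) using cryptate- and XL665-labeled anti-TNF-alpha antibodies, read after 3 hr at room temperature.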

[12] = qHTS assay to identify small molecules that stimulate interleukin-8 (IL-8) secretion (AID 651758; active = well fitted activation curve with a large enough effect in the signal ratio; the % refers to the signal ratio; also: 0% is about no effect)
In short: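 Secreted IL-8 measured by TR-FRET sandwich (cryptate and XL665 antibodies) from THP-1 cells exposed to compound overnight (16 hrs, 37 C).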

Tumor necrosis factor (Homo sapiens), sequence (P01375 whole entry, looked up): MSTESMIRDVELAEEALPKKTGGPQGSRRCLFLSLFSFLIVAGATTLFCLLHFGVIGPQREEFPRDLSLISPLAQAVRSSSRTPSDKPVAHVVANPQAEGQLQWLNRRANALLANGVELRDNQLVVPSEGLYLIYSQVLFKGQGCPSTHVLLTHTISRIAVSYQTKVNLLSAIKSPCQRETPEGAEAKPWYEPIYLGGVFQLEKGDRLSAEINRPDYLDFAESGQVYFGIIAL
Peroxisome proliferator-activated receptor alpha (Homo sapiens), sequence (Q07869 whole entry, looked up): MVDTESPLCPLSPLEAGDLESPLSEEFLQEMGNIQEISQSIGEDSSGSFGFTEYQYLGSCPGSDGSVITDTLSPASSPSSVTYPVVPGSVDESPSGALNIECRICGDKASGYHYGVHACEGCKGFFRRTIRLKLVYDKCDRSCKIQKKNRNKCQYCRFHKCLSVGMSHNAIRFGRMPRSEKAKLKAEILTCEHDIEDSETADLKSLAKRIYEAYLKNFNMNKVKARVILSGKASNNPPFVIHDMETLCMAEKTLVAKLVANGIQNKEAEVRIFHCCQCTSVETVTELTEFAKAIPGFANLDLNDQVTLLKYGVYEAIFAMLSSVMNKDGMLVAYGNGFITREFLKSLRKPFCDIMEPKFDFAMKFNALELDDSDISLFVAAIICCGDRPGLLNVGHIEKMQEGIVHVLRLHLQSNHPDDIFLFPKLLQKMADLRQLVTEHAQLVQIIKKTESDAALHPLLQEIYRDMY
Nuclear receptor ROR-gamma (Homo sapiens), sequence (P51449 whole entry, looked up): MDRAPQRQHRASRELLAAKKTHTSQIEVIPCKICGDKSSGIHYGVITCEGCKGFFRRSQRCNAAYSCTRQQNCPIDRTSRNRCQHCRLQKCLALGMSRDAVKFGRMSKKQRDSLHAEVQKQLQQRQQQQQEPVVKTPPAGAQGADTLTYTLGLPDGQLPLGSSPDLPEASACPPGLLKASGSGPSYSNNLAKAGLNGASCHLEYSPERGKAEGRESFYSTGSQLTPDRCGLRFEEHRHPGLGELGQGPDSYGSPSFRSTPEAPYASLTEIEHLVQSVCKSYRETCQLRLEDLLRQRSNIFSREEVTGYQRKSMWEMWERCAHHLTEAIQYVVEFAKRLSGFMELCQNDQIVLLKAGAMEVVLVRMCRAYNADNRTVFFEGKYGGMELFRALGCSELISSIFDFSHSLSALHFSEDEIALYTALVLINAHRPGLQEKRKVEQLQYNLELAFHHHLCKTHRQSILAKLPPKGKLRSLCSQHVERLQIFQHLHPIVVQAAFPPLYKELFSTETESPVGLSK

C=C(C)C1CC=C(C)CC1 (centres undefined)
inactive and 1.12 mM (active): Potency [1]
inactive: activation [2] -4.46% | activation [3] -2.32% and -0.122% | max response [4] -1.15% and 0.153% | Potency [5] | max response [6] -0.676% and -5.86%

Nc1ccc(N=Nc2ccccc2)c(N)n1
active: Potency [1] 19.3 µM and 37.6 µM | Potency [7] 18.8 µM | Potency [8] 16.8 µM | Potency [3] 39.8 µM and 44.7 µM
inactive: activation [2] 2.09% and 13.7% | max response [4] -8.45% and -6.87% | Potency [9] | max response [6] -11.4% and -26.2%

O=c1n(CC2CO2)c(=O)n(CC2CO2)c(=O)n1CC1CO1 (centres undefined)
inactive: Potency [7] | Potency [8] | activation [3] 1.5% and 3.12% | max response [4] -0.847% and -0.241% | Potency [9] | outcome [10] | max response [6] -19.7% and -11.1%
active: Potency [1] 7.5 µM and 6.86 µM | Potency [2] 15.8 µM and 39.8 µM | Potency [5] 59.6 µM and 61.1 µM

ClC(Cl)Cl
inactive: Potency [1] | activation [2] 0.456% | Potency [7] | Potency [8] | Potency [11] | activation [3] -0.58% | max response [4] 0.366% | Potency [5] | outcome [10] | max response [6] -10.5%

c1ccc2ccccc2c1
inactive: Potency [1] | activation [2] -7.12% and -1.33% | Potency [11] | activation [3] 0.0968% and 0.369% | max response [4] -3.91% and 0.0956% | Potency [9] | Potency [5] | outcome [10] | max response [6] 1.06% and 1.45%

C[Si](C)(C)O[Si](C)(C)C
inactive: Potency [1] | activation [2] -3.5% | activation [3] 1.01% | max response [4] -0.124% | Potency [5] | max response [6] -6.75%

CC(C)(C)CC(C)(C)c1ccc(OCCO)cc1
inactive: activation [2] 9.34% | Potency [7] | Potency [11] | activation [3] 2.97% | max response [4] 20.4% | Potency [5] | max response [6] -18%
active: Potency [1] 37.6 µM | Potency [9] 42.2 µM

OCl
inactive: Potency [1] | activation [2] -2.68% | Potency [7] | Potency [8] | Potency [11] | activation [3] 0.267% | max response [4] -2.41% | Potency [9] | Potency [5] | outcome [10] | max response [6] -6.58%

CCCCO
inactive: Potency [1] | activation [2] 0.244% and -1.87% | Potency [7] | Potency [8] | Potency [11] | Potency [12] | activation [3] -0.013% and -0.728% | max response [4] -5.14% and -4.07% | Potency [5] | outcome [10] | max response [6] -5.18% and -2.26%

CO/N=C(/C(=O)N[C@@H]1C(=O)N2C(C(=O)O)=C(COC(N)=O)CS[C@H]12)c1ccco1
inactive: activation [2] 1.84% | Potency [7] | Potency [8] | Potency [11] | activation [3] -0.274% | max response [4] -0.921% | Potency [9] | Potency [5] | outcome [10] | max response [6] 4.41%
active: Potency [1] 42.2 µM

Cc1ccc(S(=O)(=O)NCl)cc1
inactive: Potency [1] | activation [2] -0.574% | activation [3] -2.28% | max response [4] -0.128% | Potency [5] | max response [6] -0.456%

Cc1ncc[nH]1
inactive: Potency [1] | activation [2] -3.81% | Potency [7] | Potency [8] | Potency [11] | Potency [12] | activation [3] 0.165% | max response [4] -1.93% | Potency [9] | Potency [5] | outcome [10] | max response [6] 2.15%
